Source: PubChem BioAssay
In the library only some 5.5% were active in any assay of this set; here they are far more common.
ELG1 repair inh – blocks ELG1-dependent DNA repair in HEK293T cells; HEK293T ELG1-luciferase reporter, luminescence, 16 h; DNA damage induced by 5-fluorouridine; Potency, µM (doses to about 46.1 µM), usual class: inhibitors; 330,000 compounds, 2.3% hits; note: nearly all actives have a fitted effect of over 55% in size
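Luminescence from the luciferase reporter, measured 30 min after ONE-Glo reagent at room temperature, was the read-out. Beforehand, 2,000 cells per well were exposed for 16 hr at 37 °C to 5-fluorouridine together with compound or vehicle.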
Giardia kill – Giardia lamblia killing | Giardia lamblia trophozoite viability | activity change, % at 7.66 µM, hits read low | 340,000 compounds, 0.15% hits | AID 540267; in the data active = activity change below about -80%; inconclusive = between about -30% and that limit;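 note: parasites exposed to compound for two days anaerobically before the ATP read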
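Luminescence from cellular ATP indicates surviving trophozoites (100 cells/well) following 48 hrs anaerobic compound treatment at 37 deg C; signal develops 15-30 min at room temperature.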
Sfp PPTase inh – Sfp phosphopantetheinyl transferase inhibition. Q9F4F7. Biochemical Sfp PPTase activity, qHTS. Potency, µM, most hits filed as inhibitors. 310,000 compounds, 3.5% hits;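 note: the enzyme is Sfp with the accession as filed and its product quenches rhodamine fluorescence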
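Compounds were incubated with enzyme (final 15 nM) for 15 min at room temperature before substrate addition started the reaction. Fluorescence at 525 nm excitation, 598 nm emission was recorded immediately and after 30 minutes.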
Coupling enz – inhibits coupling enzyme system, counter-screen for aldolase hits. coupling enzyme system counterscreen, AmpLite Red fluorescence. activity change, negative = inhibition, % at 58.2 µM, hits read low. 290,000 compounds, 0.67% hits; in the data active = activity change below about -30%
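Counterscreen lacking aldolase: glyceraldehyde-3-phosphate coupling-enzyme reagent preincubated 10 min at RT with compound (at 57.5 uM final), then substrate/coupling system with AmpLite Red added; fluorescence read at 525/598 nm after 20 min RT.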
Large screens that a line does not name were inactive. Unless noted, calls come from the whole dose curve; as a rule, active = well fitted curve in the direction sought with a large enough effect; inconclusive = small, poorly fitted or top-dose-only effect, or another doubt; inactive = no such curve, though single readings can be large; an effect the other way counts as inactive or inconclusive.

c1ccc(-c2ccccc2OCCCN2CCCC2)cc1	none
CCn1c(=O)c(CCC(=O)N2CCN(c3ccccn3)CC2)c(C)c2c(C)nn(-c3cccc(C)c3)c21	ELG1 repair inh 6.5µM (no result: Coupling enz)
CCN1CCCC1Cn1c(-c2ccccc2)nc2c(N(CCOC)CCOC)nc(C)nc21 (stereo not given)	none (no result: ELG1 repair inh, Giardia kill)
COc1ccc2c(c1)[C@H]1[C@H](CO2)[C@H](c2ccccc2)[C@]2(C)C(=O)N[C@@H](C)C(=O)N12	none (no result: Giardia kill, Sfp PPTase inh, Coupling enz)
CCOC(=O)CN1NC2(CCCCC2)NC1=S	Sfp PPTase inh 28µM
O=C(/C=C/c1cccnc1)c1ccc(F)c(F)c1	ELG1 repair inh inconclusive, Sfp PPTase inh 63µM
COCCN(C(=O)COC(=O)c1cccs1)c1c(N)n(Cc2ccccc2)c(=O)[nH]c1=O	none (no result: Coupling enz)
O=C(NCc1ccco1)c1cccc2c1C(=O)c1ccc(N3CCCC3)cc1S2(=O)=O	ELG1 repair inh 13µM (no result: Sfp PPTase inh, Coupling enz)
COC(=O)CC1C2(C)CC34OC5(C)O[C@@]6(C7/C(=C(/OC)C(C)C)C(=O)OC(c8ccoc8)[C@@]7(C)C(OC(=O)C(C)C)C(OC)[C@]6(O5)[C@@]13C)C(OC)[C@]4(OC)C2OC(C)=O (stereo not given in full)	none (no result: ELG1 repair inh, Giardia kill)
O=C(NCCCCCCNC(=O)c1ccccc1O)c1ccccc1O	ELG1 repair inh 10µM
CC(C)(C)OC(=O)C[C@@H]1C/C=C\C[C@@H](CC(=O)N[C@@H](CO)Cc2ccccc2)C(=O)NC[C@@H](c2ccccc2)OC1=O	ELG1 repair inh 7.3µM (no result: Sfp PPTase inh, Coupling enz)
Fc1ccccc1-c1nc2ccccc2[nH]1	ELG1 repair inh inconclusive
O=C1NC[C@@H](c2ccccc2)OC(=O)[C@H](Cc2ccc(F)cc2)C/C=C\C[C@H]1CC(=O)N(CCO)Cc1ccccc1	ELG1 repair inh 21µM (no result: Sfp PPTase inh, Coupling enz)
Cc1ccccc1NC(=O)CSc1nnc2ccc(-c3ccncc3)nn12	none (no result: Sfp PPTase inh, Coupling enz)
CCOC(=O)CSc1nnc(-c2ccco2)n1-c1ccccc1	ELG1 repair inh inconclusive, Sfp PPTase inh 35µM
Cc1ccc(/C=N/NC(=O)c2cc(C3CC3)nc3ccccc23)o1	ELG1 repair inh inconclusive, Sfp PPTase inh 50µM
CCOc1ccc(C2NC(=O)c3sc(=S)n(-c4ccccc4)c3N2)cc1 (stereo not given)	Sfp PPTase inh inconclusive
C/C(=N\NC(=S)Nc1ccc(F)cc1)C1CC1	ELG1 repair inh inconclusive, Sfp PPTase inh 44.7µM
COc1cc(C(=O)NC(=S)Nc2ccc([N+](=O)[O-])cc2C)cc(OC)c1OC	Sfp PPTase inh inconclusive
COc1cc(OC)c(C2Nc3cccc4cccc(c34)N2)c(OC)c1	ELG1 repair inh inconclusive
Cc1ccccc1C(=O)Nc1sc(C)c(C)c1C(=O)c1ccccc1	ELG1 repair inh inconclusive, Sfp PPTase inh 32µM
COCCNC(=O)c1c[nH]c2ccc(S(=O)(=O)N3CCc4ccccc43)cc2c1=O	ELG1 repair inh 10µM
Cc1cc(S(=O)(=O)N(Cc2ccc(F)cc2)CC2CCCO2)ccc1-n1cnnn1 (stereo not given)	none
COc1cc2c(cc1OC)CN(c1nc(-c3cccnc3)nc3ccccc13)CC2	ELG1 repair inh 9.2µM
COc1cc(C(=O)NC(=S)Nc2ccccc2N2CCOCC2)cc(OC)c1OC	Sfp PPTase inh 35µM (no result: Coupling enz)
O=C(Nc1ccc(Cl)cc1)c1nc[nH]c1C(=O)NCCCNC(=O)c1[nH]cnc1C(=O)Nc1ccc(Cl)cc1	ELG1 repair inh 2.6µM (no result: Giardia kill, Sfp PPTase inh, Coupling enz)
COc1cc(/C=C2/SC(=O)NC2=O)ccc1Oc1ccc([N+](=O)[O-])cc1[N+](=O)[O-]	Giardia kill inconclusive, Sfp PPTase inh 50µM
CN(C)c1ccc(C(=O)N=c2sccn2C)cc1[N+](=O)[O-]	ELG1 repair inh inconclusive (no result: Coupling enz)
Cc1ccc(/C=C/C(=O)OCC(=O)NCCN2C(=O)CSC2=O)o1	Sfp PPTase inh 32µM
CCc1ccc2c(CN(C)Cc3ccccc3OC)cc(=O)oc2c1	ELG1 repair inh inconclusive, Sfp PPTase inh 44.7µM
O=C(O)c1cc([N+](=O)[O-])c(Sc2nc3ccccc3[nH]2)c([N+](=O)[O-])c1	Sfp PPTase inh 50µM
CCCCCC(=O)N1c2ccccc2C(C)(c2ccccc2)CC1(C)C (stereo not given)	none (no result: ELG1 repair inh, Sfp PPTase inh, Coupling enz)
O=C(C1CCC1)N1CCc2cc(S(=O)(=O)N3CCCCC3)ccc21	ELG1 repair inh inconclusive
Cc1ccc(S(=O)(=O)N(C(=O)c2ccncc2)c2ccc(OC(=O)c3ccncc3)c3ccccc23)cc1	ELG1 repair inh 18µM, Sfp PPTase inh 25µM
Cc1csc(=O)n1CCC(=O)OC(C)C(=O)NCc1ccccc1 (stereo not given)	none (no result: Sfp PPTase inh, Coupling enz)
COc1cc2[nH]c(C(=O)NCc3ccccc3)cc2c(OC)c1OC	none
COCCN(CCOC)S(=O)(=O)c1ccc(C(=O)Nc2nnc(C)o2)cc1	ELG1 repair inh inconclusive, Sfp PPTase inh 89µM
CCOc1cc(-c2ccc3c(c2)OCO3)cc(=O)c2c(C)oc(C)c12	Sfp PPTase inh 32µM (no result: Giardia kill)
COc1cc(/C=N/Nc2nncn2N)ccc1OCc1c(C)no[n+]1[O-]	Sfp PPTase inh 71µM, Coupling enz -38
CCN1C(=O)CC(c2ccco2)Sc2ccccc21 (stereo not given)	ELG1 repair inh inconclusive, Sfp PPTase inh 40µM
CCOc1ccc(N2C(=O)CC(Sc3nnnn3-c3ccccc3)C2=O)cc1 (stereo not given)	Sfp PPTase inh 15.8µM
Cc1nn(C(=O)c2cccc([N+](=O)[O-])c2C)c(C)c1S(=O)(=O)N1CCCCCC1	none (no result: ELG1 repair inh, Sfp PPTase inh, Coupling enz)
CC(CCc1ccccc1)NC(=O)CN1CCN(Cc2ccccc2)C1=O (stereo not given)	none
O=C(Cc1ccccc1)NCC(=O)N1CCN(c2ccccc2F)CC1	none (no result: Coupling enz)
NCCCCCc1nnc(SCC(=O)c2ccc(Cl)cc2)o1	Sfp PPTase inh 50µM
COc1cccc(NS(=O)(=O)c2ccc3c(c2)C2C=CCC2C(c2ccc(C(=O)O)cc2)N3)c1 (stereo not given)	Sfp PPTase inh 32µM
Cc1cccc(N2CCN(C(=O)CSc3ccc4c(c3)OCCO4)CC2)c1C	ELG1 repair inh 11µM (no result: Sfp PPTase inh, Coupling enz)
O=C(Nc1nc(-c2cccs2)cs1)c1ccc(Cl)s1	ELG1 repair inh inconclusive
CCc1noc(C)c1C(=O)OCC(=O)Nc1nc(-c2ccc(F)c(F)c2)cs1	ELG1 repair inh inconclusive (no result: Sfp PPTase inh, Coupling enz)
Cc1cc(C(=O)c2cccs2)c(N)s1	Sfp PPTase inh 50µM
Cc1nc2ccccc2c2oc(C(=O)N3CCC(N4CCCCC4)CC3)cc12	none
CCN(C(=O)CSc1nnc(-c2ccccc2OC)n1N)c1c(N)n(Cc2ccccc2)c(=O)[nH]c1=O	none (no result: ELG1 repair inh, Sfp PPTase inh, Coupling enz)
O=C(Nc1ccccc1N1CCOCC1)c1cc(-c2ccncc2)nc2ccccc12	ELG1 repair inh 15µM
CC(C(=O)NC1CCCCC1)N(Cc1ccccc1)C(=O)c1snc(C(N)=O)c1N (stereo not given)	none
O=C(CSc1cn[nH]n1)Nc1cccc(C(F)(F)F)c1	none
O=C(COC(=O)CNC(=O)c1ccc(Cl)cc1Cl)NC(=O)NC1CCCCC1	none (no result: Sfp PPTase inh, Coupling enz)
CC(CCc1ccccc1)NC(=O)c1ccccc1 (stereo not given)	none
O=C(CC12CC3CC(CC(Br)(C3)C1)C2)NC1CCCC1	none
Cc1n[nH]c(=S)n1/N=C/c1ccc(OCc2ccc(Cl)cc2)cc1	ELG1 repair inh inconclusive
COc1ccc(-n2ncc3c(N4CCCCC4)ncnc32)cc1	ELG1 repair inh inconclusive, Giardia kill -82
CC(C)N(Cc1ccccc1)C(=O)COC(=O)c1ccc(O)cc1	ELG1 repair inh inconclusive (no result: Sfp PPTase inh, Coupling enz)
